# Measured values published in PubChem BioAssay (NCI).
# The panel holds about 83,000 compounds, 20% with a hit somewhere; the sample as a whole holds those more often.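 Step 1: grow cells in 96-well plates. Step 2: add test compound at a single concentration. Step 3: incubate 48 h. Step 4: record percent growth.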 A number with no mark means an inactive call. The source made the active and inactive calls. The calls were made as follows: active = growth percent below 10; inactive = the rest.
# Key:
# Test in all cases: NCI-60 one-dose screen, 48 h (100 = growth as untreated, 0 = no growth, -100 = all killed)
# NCI-H23 lung = conditions: 10 µM unless noted
# NCI-H226 lung = conditions: 10 µM unless noted
# NCI-H322M lung = conditions: 10 µM unless noted
# HOP-62 NSCLC = conditions: 10 µM unless noted
# NCI-H460 lung = conditions: 10 µM unless noted
# HOP-92 NSCLC = conditions: 10 µM
# NCI-H522 lung = conditions: 10 µM unless noted
# A549/ATCC NSCLC = conditions: 10 µM unless noted
# 786-0 renal = conditions: 10 µM unless noted
# COLO 205 colon = conditions: 10 µM unless noted
# DU-145 prostate = conditions: 10 µM unless noted
# K-562 leukemia = conditions: 10 µM unless noted
# MALME-3M melanoma = conditions: 10 µM unless noted
# MDA-MB-231 breast = conditions: 10 µM unless noted
# SF-268 CNS = conditions: 10 µM unless noted
# SF-295 CNS = conditions: 10 µM unless noted
# SF-539 CNS = conditions: 10 µM unless noted
# UACC-257 melanoma = conditions: 10 µM unless noted
# RXF 393 renal = conditions: 10 µM unless noted
# M14 melanoma = conditions: 10 µM unless noted
SMILES,growth (NCI-H23 lung),growth (NCI-H226 lung),growth (NCI-H322M lung),growth (HOP-62 NSCLC) [%],growth (NCI-H460 lung),growth (HOP-92 NSCLC),growth (NCI-H522 lung),growth (A549/ATCC NSCLC),growth (786-0 renal),growth (COLO 205 colon),growth (DU-145 prostate),growth (K-562 leukemia),growth (MALME-3M melanoma),growth (MDA-MB-231 breast),growth (SF-268 CNS),growth (SF-295 CNS),growth (SF-539 CNS),growth (UACC-257 melanoma),growth (RXF 393 renal),growth (M14 melanoma) [%]
O=C(CNc1nc(-c2cccc([N+](=O)[O-])c2)cs1)Nc1cccc([N+](=O)[O-])c1,-29.7% (active),-35.9% (active),58.9%,17.3,-15.7% (active),-39.4% (active),-36.2% (active),-19% (active),-13.6% (active),-30.8% (active),-6.15% (active),8.33% (active),-70.8% (active),-28.8% (active),-4.97% (active),0.245% (active),-29.6% (active),-13% (active),–,–
c1ccc(C(c2nc3ncncc3[nH]2)N2CSc3nc4ncncc4n3C2)cc1 (centres undefined),55%,56.2%,64.3%,26.3,83.6%,64.9%,39.8%,92.2%,33.9%,61.8%,34.1%,24.8%,58.5%,49.7%,66.8%,39.6%,49.5%,76%,–,–
C=CCn1c(SCC(=O)Nc2ccc(C(=O)/C=C/c3ccc(Br)cc3)cc2)nnc1-c1c[nH]c2ccccc12,90%,84.7%,93.7%,92.7,95.4%,86.4%,82.5%,–,102%,109%,91.6%,66.8%,91%,86.2%,70.7%,90.2%,88.2%,107%,–,–
CCCCNNC(=O)c1ccc(-c2cccc(F)c2F)cc1,38.1%,39.5%,42.4%,28.5,30%,-3.72% (active),–,34.2%,50.8%,4.96% (active),28.9%,21.8%,9.92% (active),51.3%,55.6%,28.2%,40.8%,23.5%,-34% (active),–
O=C(NNc1nc2cc(F)ccc2n2c(CN3CC4CNCC4C3)ccc12)c1cnccn1 (centres undefined),35.4%,25%,31.8%,24.9,4.93% (active),50.8%,16.9%,–,16.3%,18.3%,27.5%,15.6%,18.9%,39.5%,22.3%,2.89% (active),15.1%,13.7%,–,–
O=C(NNc1nc2cc(F)ccc2n2c(CN3CCC(O)C3)ccc12)c1cnccn1 (centres undefined),20.2%,18.8%,24.8%,14.6,5.14% (active),23.2%,-0.38% (active),–,16.2%,8.58% (active),24%,11.8%,12.1%,34.2%,22.6%,4.11% (active),10.1%,7.04% (active),–,–
Cc1c(F)cc(C(N)=O)cc1NCC(=O)Nc1ccc([N+](=O)[O-])cc1,89.2%,82.2%,99.4%,70.6,99%,75.8%,–,87.7%,87.5%,105%,86.7%,101%,109%,89.8%,81.2%,93.6%,95.1%,102%,45.5%,–
Cc1c(Cl)cccc1S(=O)(=O)Nc1ccc2c(c1)C(=O)N(C1CCC(=O)NC1=O)C2=O (centres undefined),102%,66.6%,88.8%,73.5,111%,49%,94.2%,104%,78.9%,62.3%,108%,101%,55%,46.8%,82.1%,91.7%,102%,113%,–,–
C/C(=N\O)[C@H]1C[C@]23CC[C@]4(C)[C@H](CC[C@@H]5[C@@]6(C)CC/C(=N/O)C(C)(C)[C@@H]6CC[C@]54C)[C@H]2[C@H](C)C1(C)OC3,96.5%,91.9%,114%,88.5,106%,106%,–,94.7%,92.1%,116%,94.4%,101%,106%,99%,89.4%,101%,103%,110%,58.1%,105
O=C(O)c1cn(C2CC2)c2cc(N3CCN(C(=O)CN4C(=O)CSC4=O)CC3)c(F)cc2c1=O,103%,101%,101%,75.8,107%,104%,–,93.5%,94.1%,113%,90.5%,102%,103%,81.2%,83.5%,106%,88.5%,107%,61.7%,108
O=C1[C@@H]2Cc3c([nH]c4ccccc34)[C@H](c3c(Cl)cccc3Cl)N2C(=O)CN1C1CCN(CC2CCCCC2)CC1,91.3%,85.9%,83.5%,104,12.7%,64.8%,24.1%,64.4%,46.6%,96.2%,34.4%,1.73% (active),80.6%,50%,75.2%,105%,68.8%,91.4%,–,–
COc1cc(C2N=C(NNc3ccccc3)NC(C)=C2C(C)=O)ccc1O (centres undefined),96.7%,86.5%,88.1%,82,106%,90.4%,78.5%,95.5%,102%,113%,108%,66.8%,106%,76.8%,86.3%,101%,98.7%,110%,–,–
CC1(C)CC[C@]2(C(=O)N3CCOCC3)CC[C@]3(C)C(=CC[C@@H]4[C@@]5(C)C/C(=C/c6ccco6)C(=O)C(C)(C)[C@@H]5CC[C@]43C)[C@@H]2C1,86.6%,69%,102%,87,98.5%,77.8%,–,87.8%,79.5%,108%,73.2%,64.2%,97.4%,85.5%,63.1%,95.3%,86.5%,94.5%,-3.24% (active),–
COc1c(N2CC3CCCNC3C2)c(F)cc2c(=O)c(C(=O)N/N=C/c3ccc(Br)cc3)cn(C3CC3)c12 (centres undefined),88.3%,91.4%,89%,88.4,86%,57.9%,77.6%,–,85.3%,100%,85.5%,-18.5% (active),82.8%,56.1%,82.4%,101%,72.7%,100%,–,–
O=C(Nc1cccc(C(F)(F)F)c1)c1cc(-c2ccc(F)cc2F)ccc1O,-4.34% (active),9.06% (active),4.46% (active),12.8,2.67% (active),-26.2% (active),–,7.54% (active),14.9%,75.5%,18.9%,11.1%,-10.2% (active),3.11% (active),16.5%,-23.1% (active),10.4%,-8.74% (active),-25.9% (active),–
C=CCn1c(SCC(=O)Nc2ccc(C(=O)/C=C/c3cccc([N+](=O)[O-])c3)cc2)nnc1-c1c[nH]c2ccccc12,94.1%,74.2%,91.2%,106,102%,101%,78.9%,93.9%,106%,110%,97%,–,86.6%,85.2%,84%,91%,96.4%,103%,–,–
Cc1ccc(NC(=O)CNc2cc(C(N)=O)cc(F)c2C)c(Cl)c1,86.9%,80.5%,102%,71.8,102%,74.9%,–,91.9%,92.9%,112%,87.2%,94.2%,106%,67%,81.7%,101%,89.8%,107%,36.2%,103
